Data published in PubChem BioAssay (NCATS).
Inconclusive results are not listed. Entries that show only a call come without a potency. Calls of active or inactive are those of the source. The call rests on the fitted dose curve; in most records, active means well fitted cell-killing curve with a large enough effect; inconclusive means small, poorly fitted or top-dose-only effect, or effect the other way; inactive means no such curve, though single readings can be large or run the other way.

test: qHTS of pediatric cancer cell lines to identify multiple opportunities for drug repurposing: Confirmatory screen for NB-EBc1 cells (AID 1347115); conditions: NB-EBc1 neuroblastoma cells, viability (cytotoxicity); series mostly up to 45.9 µM;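 further: cells exposed to compound for 48 h before the viability read; nearly all actives have a fitted effect of over 45% in size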
Source text: Drug repurposing or repositioning has been offered as a strategy for drug development in oncology programs. This approach has special potential for childhood cancers and other rare or orphan diseases, where the expected return on new drug development has been a disincentive to pharmaceuticals.
In this project we exploit the poly-pharmacology of drugs to discover new indications via phenotypic screening of a panel of 19 well-characterized cell lines derived from solid tumors seen in children and adolescents. The goal is to identify approved drugs with previously unrecognized anticancer properties that has the potential to reveal new mechanisms and biological processes involved in carcinogenesis or drug resistance. We employed a titration-based paradigm (quantitative high-throughput screening or qHTS), where all compounds were tested at multiple concentrations for their effect on cell viability. Concentration-response curves (CRCs) were derived directly from the primary screen, and both potency and efficacy values were used to identify compounds with robust bioactivity profiles. We screened the NIH Chemical Genomics Center (NCGC) Pharmaceutical Collection (NPC) and Mechanism Interrogation Plate (MIPE) small molecule collections of approved and investigational compounds against these cell lines; and measured metabolically active cells after 48 hours of compound treatment as a proxy for cell viability.
Assay Submitter: Nathalia J. Martinez, National Center for Advancing Translational Sciences, National Institutes of Health, Rockville, MD, USA; email: natalia.martinez@nih.gov
[1] Shen, M et al. Quantitative high-throughput phenotypic screening of pediatric cancer cell lines identifies multiple opportunities for drug repurposing. Oncotarget 2017 Dec 19;9(4):4758-4772. PMID 29435139.
The cells were obtained from University of North Carolina (UNC), Pediatric Preclinical Testing Program (PPT), and Coriell Institute (CI).
qHTS cell viability assay:
Cells were assayed in growth media at a density of 500-1,000 cells/well. Five microliters of cells were dispensed into 1,536-well, white, solid-bottom, TC-treated plates (Greiner Bio One) using a multidrop dispenser and incubated at 37 degrees C, 5% CO2, under a humidified atmosphere for 5 hours. Twenty-three nanoliters of compounds and controls (neutral control DMSO or positive control bortezomib at final concentration of 2.3 µM) were subsequently transferred by Kalypsys pintool. For primary screens, the MIPE collection was tested at 11-point dilutions (final concentrations range from 0.78 nM to 46 µM) and the NPC collection at 8-point dilutions (final concentrations range from 0.59 nM to 46 µM). Compounds tested in follow-up screens were assayed at 11-point dilutions. Cells were incubated for 48 hours, followed by addition of 3 µL of CellTiter-Glo (Promega). After a 15 min incubation at room temperature, samples were analyzed for luminescence intensity using a ViewLux High-throughput CCD imager equipped with clear filters.
Potency means the concentration at half of the fitted maximal effect.

SMILES | Potency
Nc1ccc2cc3ccc(N)cc3nc2c1 | 13.1 µM (active)
CCc1cc2cc(OC)c(OC)cc2c(Cc2ccccc2)n1 | inactive
Cc1ccc(C(=O)Oc2ccc(C(O)CNC(C)(C)C)cc2OC(=O)c2ccc(C)cc2)cc1 (stereo not given) | inactive
Nc1c2ccccc2nc2ccccc12 | 6.57 µM (active)
O=c1[nH]sc2cc(Cl)ccc12 | 20.8 µM (active)
CCC(=O)O[C@]1(C(=O)COC)[C@@H](C)C[C@H]2[C@@H]3CCC4=CC(=O)C=C[C@]4(C)C3(F)[C@@H](O)C[C@@]21C (stereo not given in full) | inactive
COc1c(C)c2c(c(O)c1C/C=C(\C)CCC(=O)OCCN1CCOCC1)C(=O)OC2 | 0.827 µM (active)
CC(C)=CCC/C(C)=C/CC/C(C)=C/C(=O)OCC(=O)[C@@]1(O)CC[C@H]2[C@@H]3CCC4=CC(=O)C=C[C@]4(C)[C@H]3[C@@H](O)C[C@@]21C | inactive
CC(=O)OCC(=O)[C@@]1(O)[C@H](OC(C)=O)C[C@H]2[C@@H]3CCC4=CC(=O)C=C[C@]4(C)[C@@]3(F)[C@@H](O)C[C@@]21C | inactive
C[C@H]1C[C@@H]2[C@H]([C@@H](O)C[C@@]3(C)[C@H]2CC[C@]3(O)C(=O)CO)[C@@]2(C)C=CC(=O)C=C12 | inactive
CN(C)CCN(Cc1ccsc1)c1ccccn1 | inactive
CCN(CC)CC(=O)OCC(=O)[C@@]1(O)CC[C@H]2[C@@H]3CCC4=CC(=O)CC[C@]4(C)[C@H]3[C@@H](O)C[C@@]21C | inactive
CO[C@@H]1[C@@H](OC)[C@H](C)[C@@](O)(CC(=O)O)O[C@H]1[C@H](C)[C@H]1O[C@@]2(CC[C@@](C)([C@H]3CC[C@@](C)([C@@H]4O[C@@H]([C@H]5O[C@](C)(O)[C@H](C)C[C@@H]5C)C[C@@H]4OC4C[C@H](OC)[C@@H](OC)[C@H](C)O4)O3)O2)C[C@H](O)[C@H]1C (stereo not given in full) | 1.47 µM (active)
CC(=O)O[C@@H]1C(=O)O[C@@H]2[C@H]1OC(=O)[C@@H]2OC(C)=O | inactive
N=C(N)c1ccc(OCCCOc2ccc(C(=N)N)cc2)cc1 | inactive
C[C@H]1C[C@H]2[C@@H]3CCC4=CC(=O)C=C[C@]4(C)[C@H]3C(=O)C[C@]2(C)[C@@]1(O)C(=O)CO | 8.27 µM (active)
CC[C@@]1(O)C(=O)OCc2c1cc1n(c2=O)Cc2c-1nc1ccccc1c2/C=N/OC(C)(C)C | 0.0052 µM (active)
COc1cc(/C=C/C(N)=O)cc(OC)c1OC | inactive
Cc1cc(OCCOCC[N+](C)(C)Cc2ccccc2)ccc1C(C)(C)CC(C)(C)C | 16.5 µM (active)
CCC1(c2cnc[nH]2)Cc2ccccc2C1 | 20.8 µM (active)
CCCCC(CC)CNC(=O)CC(C)OC(=O)CCC(=O)O (stereo not given) | inactive
CC(C)(C)CC(=O)OCC(=O)[C@@]1(O)CC[C@H]2[C@@H]3CCC4=CC(=O)C=C[C@]4(C)[C@H]3[C@@H](O)C[C@@]21C | inactive
CC(=O)[C@@]1(O)CC[C@H]2[C@@H]3C[C@H](C)C4=CC(=O)CC[C@]4(C)[C@H]3CC[C@@]21C | inactive
CCCC(=O)O[C@]1(C(=O)COC(=O)CC)CC[C@H]2[C@@H]3CCC4=CC(=O)CC[C@]4(C)[C@H]3[C@@H](O)C[C@@]21C | inactive
O=[N+]([O-])c1ccc(O)c2ncccc12 | 7.37 µM (active)
